Sampled rows, rich in hits. Any-hit rate of the full collection: about 8.9%.
Htt clearance: compounds clearing mutant huntingtin protein; inhibition, % at 1.5 µM; 0.42% of 47,000 active; HeLa Exon1htt(103Q)mCFP, aggregate imaging; zero = plate's median compound well;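 active = inhibition of aggregate fluorescence above about 70%, also judged a hit by eye on the cell image, limit read from the data, passing the limit was not always enough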;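 note: cells exposed to compound for three days before fixation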
D1 mod: allosteric modulators of human D1 dopamine receptor; HEK293 D1, CRE-luciferase, dopamine EC30 potentiation; actives deviate in either direction; P21728; AID 641; B-score at 10 µM; 5.9% of 58,000 active;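 active = luminescence count or its row- and column-corrected plate score outside the 99.7% band of the plate's sample wells, on either side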
WNV NS2B-NS3 inh: inhibitors of West Nile virus NS2B-NS3 protease. P06935. AID 577. WNV NS2B-NS3 protease, fluorogenic substrate Ex360/Em465; hits give low values. 0.18% of 65,000 active. z-score (no concentration beside the values); in the data active = z-score below about -3
Target sequence (P06935 1371-1501 limits assumed): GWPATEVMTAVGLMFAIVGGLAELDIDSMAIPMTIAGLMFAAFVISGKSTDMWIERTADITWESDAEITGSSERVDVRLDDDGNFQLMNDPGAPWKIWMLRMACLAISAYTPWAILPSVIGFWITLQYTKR
Target sequence (P06935 1502-1679 limits assumed): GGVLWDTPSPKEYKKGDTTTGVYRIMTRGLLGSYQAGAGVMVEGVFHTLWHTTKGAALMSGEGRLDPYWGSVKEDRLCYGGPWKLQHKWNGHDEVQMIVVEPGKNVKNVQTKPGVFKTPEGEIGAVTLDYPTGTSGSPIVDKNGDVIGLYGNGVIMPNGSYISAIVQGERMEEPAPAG
M1 ag: M1 muscarinic receptor agonism | 3% of 64,000 active | B-score at 10 µM | CHO-M1 cells, Fluo-4 calcium fluorescence, agonist mode; hits give high values;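 active = fluorescence rise, raw or as B-score row- and column-corrected plate score, outside the 99.7% band of its plate's samples, either direction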
M1 antag: blocks the rat M1 muscarinic receptor response to acetylcholine | P08482 | CHO-M1 cells, Fluo-4 calcium, ACh EC80 antagonist mode; hits give low values | B-score at 10 µM | 3.4% of 64,000 active | AID 628;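 active = calcium fluorescence response, raw or row-and-column corrected B-score, differing from the plate sample mean either way at a set confidence level, mostly lower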
D1 PAM confirm: D1 receptor (human) allosteric modulation, confirmed | AID 642 | luminescence at 10 µM | HEK293 D1 CRE-luciferase, dopamine EC30 potentiation; hits give high values | shares compounds with D1 mod | 88% of 2,200 active;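 active = luminescence in either of two replicates above the same-plate mean plus 3 SD of the low-dose dopamine control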
D1 no dopamine: D1 (human) signaling in absence of dopamine. shares compounds with D1 mod. 0.8% of 1,900 active. luminescence at 10 µM. AID 646. HEK293 D1 CRE-luciferase, luminescence, no dopamine; hits give high values; in the data active = luminescence above about 3900
Isoprot counter: isoproterenol response counter-screen activity for D1 modulators; AID 647; shares compounds with D1 mod; HEK293 D1 CRE-luciferase, isoproterenol EC30 counter-screen; 63% of 2,200 active; calls only at 10 µM;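 active = luminescence in either replicate above plate mean of wells with a partly effective reference agonist dose plus 3 SD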;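 note: isoproterenol raises cAMP through native beta-adrenoceptor Gs so signal bypasses D1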
* = called active by the depositor; i = inactive; ? = inconclusive; / = no result shown; + = active, no number.

SMILES	Htt clearance	D1 mod	WNV NS2B-NS3 inh	M1 ag	M1 antag	D1 PAM confirm	D1 no dopamine	Isoprot counter
O=C(NC1CCCC1)C(c1ccccn1)N(C(=O)c1csnn1)C1CC1 (stereo not given)	-42.5	-0.492	-1.07	0.0322	1.22	/	/	/
COc1cccc(C(=O)Nc2ccc(N3CCN(Cc4ccccc4)CC3)cc2)c1	50.8	/	/	/	/	/	/	/
COc1ccccc1-c1cc(C(=O)NC(C)c2ccccc2)no1 (stereo not given)	19.7	-1.8	-0.89	-0.775	0.289	/	/	/
O=C(NC1CCCCC1)c1ccc(Cn2cc(Br)cn2)o1	/	0.012	-0.96	0.6	0.735	/	/	/
CCN1C(=O)c2c(C)nc3ccccc3c2C1=O	24.1	16.3*	0.6	-0.438	0.0428	15840*	1572	+
O=S(=O)(NC1CC1)c1ccc(S(=O)(=O)N2CCCC3(CCCCC3)C2)cc1	-21.4	-0.556	0.82	0.795	-1.06	/	/	/
COc1ccc(NC2c3ncccc3C(=O)N2Cc2ccccc2)c(OC)c1 (stereo not given)	/	19*	-0.51	-0.709	0.229	14524*	1572	+
O=C(Cn1ncc2c1-c1ccccc1OC2)Nc1ccc(S(=O)(=O)N2CCCCC2)cc1	-17.2	1.06	-0.13	0.728	-0.907	/	/	/
CC(NC(=O)c1cccc(F)c1)C(c1cccs1)N1CCN(C)CC1 (stereo not given)	0.8	0.0987	-0.54	-0.26	-0.057	/	/	/
Cc1noc(C)c1CSc1nnc(-c2cc(Cl)ccc2Cl)n1N	?	9.53*	-0.32	-0.629	0.921	25992*	1756	+
COc1ccc(-c2noc(CSc3nnc(CCc4ccccc4)n3-c3ccccc3)n2)cc1OC	27.1	7.23*	0.78	-0.247	-1.43	10480*	1584	+
CCn1c2ccccc2c2nnc(SCCCn3c(=O)[nH]c4ccccc43)nc21	29.9	9.59*	-0.64	0.221	-1.35	10684*	1736	i
CC(C)Cc1cc(-c2ccco2)c(C#N)c(N)n1	-16.2	27.5*	-0.28	-0.159	0.2	29116*	1732	+
CCOC(=O)c1c(C)[nH]c(C(=O)O)c1C	/	-0.205	2.99	-0.0268	0.342	/	/	/
N#CCc1nc2c3c4c(sc3ncn2n1)CCCC4	/	9.55*	-0.27	0.00866	0.826	11284*	1556	+
CC1(C)CC(=O)C(CCC(=O)c2ccccc2)C(C)(C)N1 (stereo not given)	/	4.67*	2.3	-0.638	-0.0228	4348	1672	i
CN(C)Cc1cn(CCC(=O)O)c2ccccc12	/	-0.472	0.54	-0.251	-0.103	/	/	/
COc1cc2c(C(=O)NCc3ccc(C)o3)cn(CC(C)C)c(=O)c2cc1OC	/	-0.000594	0.01	0.0412	0.233	/	/	/
CCc1nc(NCC2CCCO2)c2oc3ccccc3c2n1 (stereo not given)	-26.8	6.05*	0.33	-0.307	-0.0926	12724*	/	+
COc1cccc(C2=CC(c3cc(OC)ccc3OC)n3nnnc3N2)c1 (stereo not given)	/	4.12*	-1.16	-0.47	0.0346	8488*	/	+
Cc1ccc(CN2CCNC(=O)C2CC(=O)O)cc1 (stereo not given)	/	0.331	-0.82	-0.0303	0.983	/	/	/
CNc1nc(SCc2ccccc2)nc(N2CCOCC2)n1	4.0	11.2*	1.25	0.152	-0.0759	24896*	1672	+
COc1ccc(CNC(=O)C(C#N)c2nc3ccccc3nc2N2CCN(C)CC2)cc1 (stereo not given)	/	-2.67	1.01	0.429	-0.821	/	/	/
COc1ccc(CNC(=O)c2cnn3c(C(F)F)cc(C)nc23)cc1OC	/	3.9*	-0.28	-2.69	-0.717	8268*	1472	+
O=c1oc2cc(Oc3ccc(C(F)(F)F)cc3[N+](=O)[O-])ccc2c2c1CCCC2	39.9	/	/	/	/	/	/	/
SMILES	Htt clearance	D1 mod	WNV NS2B-NS3 inh	M1 ag	M1 antag	D1 PAM confirm	D1 no dopamine	Isoprot counter
Cc1[nH]nc2c1C(c1ccoc1)C(C#N)=C(N)O2 (stereo not given)	5.6	-0.358	0.1	-0.0194	0.59	/	/	/
COc1ccc(C2=NOC(C(=O)NCc3ccc(F)cc3)C2)cc1OC (stereo not given)	?	36.7*	0.48	-1.29	-0.681	26920*	2040	+
CCCCSc1nc2c(cnn2-c2ccc(C)c(C)c2)c(=O)[nH]1	/	2.12	0.1	0.642	0.264	/	/	/
O=S(=O)(c1ccccc1)c1nc(-c2ccco2)oc1N1CCCCCC1	45.4	6.6*	-0.32	0.971	-0.383	10268*	1700	i
CCOC(=O)C(CC)Sc1nc2c(c(=O)[nH]c(=O)n2C)n1C/C=C(/C)Cl (stereo not given)	-23.4	8.62*	-0.72	1.37	0.0207	16300*	1792	+
CCCc1cc(Nc2cccc(OC)c2)n2ncnc2n1	21.0	5.19*	0.86	0.775	1.1	10608*	/	+
COc1cccc(C2/C(=C(/O)c3ccncc3)C(=O)C(=O)N2CCCN2CCOCC2)c1OC (stereo not given)	/	-0.116	-0.16	-0.0571	-0.0176	/	/	/
Cc1cccc(Nc2nc3c(c(=O)n(C)c(=O)n3C)n2Cc2ccccc2)c1	40.5	21.7*	-0.69	-0.0223	0.0313	12460*	1376	+
CC(C)(C)C1CCc2onc(C(=O)Nc3cccnc3)c2C1 (stereo not given)	/	10.5*	-0.27	0.44	0.544	19704*	1720	+
CCOC(=O)CCC(=O)Nc1ccccc1C(N)=O	9.4	-0.904	0.42	0.303	0.64	/	/	/
CC1CC(C)CN(c2ncnc3c2cnn3Cc2ccc(Cl)cc2)C1 (stereo not given)	20.3	0.517	1.81	-1.14	0.492	/	/	/
NC(=O)c1ccsc1NC(=O)COc1ccccc1	/	1.22	-0.12	1.01	-0.538	/	/	/
Cc1csc(SCC(=O)N2CCN(S(=O)(=O)c3ccccc3)CC2)n1	-12.3	-0.585	0.58	-0.0494	0.158	/	/	/
COc1cc(OC)c(C(=O)Nc2ccc(S(=O)(=O)Nc3ncccn3)cc2)cc1OC	-111.5	1.05	1.1	-0.471	1.09	/	/	/
CCNc1nc2c(c(=O)n(Cc3ccccc3)c(=O)n2C)n1Cc1ccccc1	/	4.4*	-1.49	0.613	0.669	8220*	1508	+
COc1ccc(C2=NOC(C(=O)Nc3ccc(C)cc3)C2)cc1OC (stereo not given)	-2.6	20.8*	-0.27	0.115	-0.188	20008*	1748	+
COc1cccc(-c2nnc(SCC(=O)Nc3cc(C)on3)o2)c1	/	5.69*	-0.58	/	/	6316*	1520	i
Cn1c2ccccc2c2cnn(CC(=O)N3CCN(c4ncccn4)CC3)c(=O)c21	/	-0.326	-0.76	0.438	-0.452	/	/	/
COc1ccc2[nH]c(=O)c(CN(Cc3cccs3)Cc3nnnn3C(C)(C)C)cc2c1	/	5.28*	0.2	-0.341	-0.591	7020*	1520	i
O=C(O)CCC(=O)N1CCc2cc(S(=O)(=O)NC3CCCc4ccccc43)ccc21 (stereo not given)	/	0.804	0.45	0.226	0.918	/	/	/
Fc1cc2ncn(Cc3ccccc3)c2cc1F	-46.7	0.257	2.21	-0.0846	0.0104	/	/	/
COc1ccc(NC(=O)C(c2ccc(OC)cc2)N(C)C(=O)c2cnccn2)cc1 (stereo not given)	/	0.11	1.05	0.638	0.334	/	/	/
COc1ccc(C2=CC(c3ccc(OC)c(OC)c3)n3nnnc3N2)c(OC)c1 (stereo not given)	/	9.32*	-1.1	0.95	0.73	15796*	2008	+

Source: PubChem BioAssay (several laboratories)
